Here are results for 24 compounds from PubChem BioAssay (NCATS).

Assay [1] in a line: KB-8-5-11 P-gp reporter qHTS against the NCATS DSHEA and TCM libraries (AID 1919977). In short, it runs like this:
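Cells were seeded, allowed ~4 h to attach, dosed by pin tool (substance titrations), incubated ~72 h at 37C, then lysed with CellTiter-Glo for 30 min at room temperature before luminescence reading.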
For orientation: qHTS replaces the single test concentration by a dilution series.

The target of assay [2] is Bile acid receptor (Homo sapiens) (UniProt Q96RI1). In words: qHTS assay for small molecule agonists of farnesoid X receptor signaling (AID 588527; calls by dose curve). The following applies: HEK293T FXR-UAS-bla, beta-lactamase ratio, 16 h; stronger effect = higher value. The gist of the method:
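FXR-UAS-bla HEK293T, 10% dialyzed FBS; cpds up to 92 uM titration, 16 h 37 C; CCF4 dye 2 h RT; fluorescence. Normalized to chenodeoxycholic acid 100 uM (100%) and DMSO (0%); Hill fit gives EC50, efficacy.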

Assay [3] is described as follows: Cell Viability - BJ (AID 421; calls by dose curve;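 note: potency is the fitted concentration of half-maximal effect; cells exposed to compound for 40 hours at 37 °C before readout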). The following applies: BJ fibroblast viability, qHTS. In short, it runs like this:
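Luminescent ATP signal (CellTiter-Glo, 20 min at room temperature) served as the read-out of viable BJ cells after 40 hours of compound treatment. Responses were scaled between DMSO and 100 uM tamoxifen, and AC50 values were obtained by Hill modeling.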

Assay [4] in a line: Cell Viability - SH-SY5Y (AID 544). Note: nearly all actives have a fitted effect of over 55% in size. The conditions noted are these: SH-SY5Y neuroblastoma cell viability; viability change, negative = cytotoxic: at 92.2 µM (top of the series). In short, it runs like this:
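Luminescent ATP read-out (CellTiter-Glo) measures loss of viable SH-SY5Y neuroblastoma cells after 40 hr compound exposure at 37 °C. AC50 values derive from standard Hill modelling of qHTS concentration-response data.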

Assay [5] in a line: Cell Viability - LYMP1-003 - Assay at 40 hr (AID 964). Note: nearly all actives have a fitted effect of over 60% in size. The gist of the method: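 Cells were seeded at 2500 per well and incubated 5 hr at 37 C. Compounds were added across a concentration series and left 40 hr at 37 C. CellTiter-Glo was added for 30 min at room temperature before luminescence reading.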
A short description of assay [6]: Cell Viability - LYMP2-017 (AID 972).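 Note: cells exposed to compound for 24 hours at 37 °C; nearly all actives have a fitted effect of over 55% in size.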 The gist of the method: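 2500 cells/well, 5 h 37 C; cpd 24 h 37 C in complete medium; CellTiter-Glo, 30 min RT; luminescence (ATP). AC50 via Hill fit, qHTS.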
The nature of assay [7]: qHTS Assay for Identification of Small Molecule Inducers of Hypoxia Response (AID 2120; active = well fitted curve in the direction sought with a large enough effect in the signal ratio, with a control signal flat, not every such curve was filed as active; the % refers to the signal ratio). The gist of the method: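 ME-180 HRE-bla cells plated in Opti-MEM/0.5% dialyzed FBS, rested 4-5 h, then dosed with compound titrations by pin tool. After 17 h at 37 degrees C, CCF4 dye loaded 2.5 h at RT; 460/530 nm ratio gave %Activity and AC50.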
The nature of assay [8]: qHTS assay for small molecule antagonists of peroxisome proliferator-activated receptor delta signaling (AID 588535).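 Note: cells co-treated with a PPAR-delta agonist as stimulator during compound exposure.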 The conditions noted are these: HEK293T PPARd-UAS-bla, beta-lactamase FRET ratio, 18 h; 460 nm channel. The gist of the method: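 Antagonist-mode beta-lactamase reporter (GeneBLAzer PPAR-delta-UAS-bla) in HEK293T cells, 2% charcoal/dextran FBS, 4000 cells/well. Compound titrations, 18 h at 37 C; CCF4 ratio read, IC50 and efficacy from Hill fits.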

Assay [9] concerns the target Vitamin D3 receptor (Homo sapiens) (UniProt P11473). In words: qHTS assay for small molecule antagonists of vitamin D receptor signaling (AID 588541; calls by dose curve;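 note: receptor activated by calcitriol during compound treatment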). In short, it runs like this:
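VDR-UAS-bla HEK293T cells in 2% charcoal-stripped FBS were stimulated with 1-alpha,25-dihydroxyvitamin D3 (3 nM final) plus compound for 16 h at 37 C. The beta-lactamase CCF4 readout was normalized to 50 nM agonist and DMSO, and Hill fits gave IC50.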

The target is the same in assay [10]. Briefly: qHTS assay for small molecule agonists of vitamin D receptor signaling (AID 588543; calls by dose curve). The gist of the method:
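qHTS in agonist mode: compound titrations stimulate a VDR-driven β-lactamase reporter in HEK293T cells over 16 h at 37 °C. Response normalized to 50 nM 1α,25-dihydroxyvitamin D3 = 100%, DMSO = 0%; Hill fitting gives EC50 and maximal response.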

Assay [11] addresses Thyroid hormone receptor beta (Homo sapiens) (UniProt P10828). Briefly: qHTS assay for small molecule agonists of thyroid hormone receptor beta signaling (AID 588545; calls by dose curve). The gist of the method: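 Agonist-mode beta-lactamase reporter assay, HEK 293 cells, 2% charcoal/dextran FBS; cells plated 4 hrs, compound 18 hrs at 37 C, CCF4 2 hrs RT. Normalized to 10 nM T3 (100%) and DMSO (0%); Hill fit gives EC50, efficacy.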

Assay [12] addresses Retinoic acid receptor RXR-alpha (Homo sapiens) (UniProt P19793). In words: qHTS assay for small molecule antagonists of retinoid X receptor alpha signaling (AID 588546; active = well fitted inhibition curve with a large enough effect in the signal ratio, with a control signal flat, not every such curve was filed as active; the % refers to the signal ratio). The conditions noted are these: HEK293T RXRa-UAS-bla, beta-lactamase ratio, antagonist mode. In short, it runs like this: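 Beta-lactamase reporter inhibition, read as CCF4 fluorescence ratio (ex 405, em 460/530 nm) after 2 h at RT. HEK293T UAS-bla cells, 2500/well, were stimulated with 9-cis-RA at 500 or 100 nM final alongside test compound for 18 h at 37 C.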

Assay [13] in a line: qHTS assay for small molecule agonists of the antioxidant response element (ARE) signaling pathway (AID 651741; active = well fitted activation curve with a large enough effect in the signal ratio; the % refers to the signal ratio; note: potency is the fitted concentration of half-maximal effect). In short, it runs like this: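 CellSensor ARE-bla HepG2 cells (2,000/well) carrying ARE-driven beta-lactamase, exposed 16 h at 37 C. LiveBLAzer B/G FRET substrate added for 2 h at room temperature; fluorescence intensity read.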
The nature of assay [14]: qHTS assay for small molecule agonists of the antioxidant response element (ARE) signaling pathway measured by Nrf2-dependant transcriptional activity - cell viability counter screen (AID 720653; active = well fitted curve in the direction sought with a large enough effect in the repeat runs; an effect the other way counts as inactive or inconclusive). The conditions noted are these: ARE-bla HepG2 viability, CellTiter-Glo ATP luminescence, 16 h; stronger effect = lower value. The gist of the method:
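ARE-bla HepG2 cells treated with compounds for 16 h at 37C; this counter screen measures viability as intracellular ATP by CellTiter-Glo luminescence after 30 min at room temperature.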

Results filed as inconclusive are left out. Where a call stands in place of a potency, no number is given. Calls of active or inactive are those of the source. Unless noted, calls come from the whole dose curve; as a rule, active = well fitted curve in the direction sought with a large enough effect; inconclusive = small, poorly fitted or top-dose-only effect, or another doubt; inactive = no such curve, though single readings can be large; an effect the other way counts as inactive or inconclusive. Bounds are passed on as bounds.

Vitamin D3 receptor (Homo sapiens), sequence (P11473 whole entry, looked up): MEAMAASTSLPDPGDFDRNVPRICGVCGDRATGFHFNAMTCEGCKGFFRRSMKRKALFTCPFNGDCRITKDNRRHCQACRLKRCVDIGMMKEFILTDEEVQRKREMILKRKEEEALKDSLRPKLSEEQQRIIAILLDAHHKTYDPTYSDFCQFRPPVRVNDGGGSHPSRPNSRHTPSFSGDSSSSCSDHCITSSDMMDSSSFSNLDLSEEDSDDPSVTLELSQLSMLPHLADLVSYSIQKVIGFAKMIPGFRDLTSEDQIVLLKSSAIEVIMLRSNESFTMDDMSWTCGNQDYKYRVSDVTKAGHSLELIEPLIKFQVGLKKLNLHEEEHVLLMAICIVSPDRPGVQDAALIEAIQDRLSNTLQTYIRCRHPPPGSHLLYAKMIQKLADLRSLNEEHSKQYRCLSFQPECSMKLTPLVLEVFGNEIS
Retinoic acid receptor RXR-alpha (Homo sapiens), sequence (P19793 whole entry, looked up): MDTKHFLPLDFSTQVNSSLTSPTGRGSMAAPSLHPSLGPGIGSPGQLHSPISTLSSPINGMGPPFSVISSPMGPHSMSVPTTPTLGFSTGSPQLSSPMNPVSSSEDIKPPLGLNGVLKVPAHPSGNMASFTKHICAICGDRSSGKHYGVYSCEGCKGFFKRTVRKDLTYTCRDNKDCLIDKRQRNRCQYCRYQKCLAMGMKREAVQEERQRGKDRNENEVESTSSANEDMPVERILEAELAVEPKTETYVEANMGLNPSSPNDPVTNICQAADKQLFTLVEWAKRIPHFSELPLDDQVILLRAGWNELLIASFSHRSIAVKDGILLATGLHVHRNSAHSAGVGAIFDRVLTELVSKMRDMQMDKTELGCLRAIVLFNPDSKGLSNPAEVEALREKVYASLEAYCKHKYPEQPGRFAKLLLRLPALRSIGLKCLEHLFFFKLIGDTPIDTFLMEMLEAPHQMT
Thyroid hormone receptor beta (Homo sapiens), sequence (P10828 whole entry, looked up): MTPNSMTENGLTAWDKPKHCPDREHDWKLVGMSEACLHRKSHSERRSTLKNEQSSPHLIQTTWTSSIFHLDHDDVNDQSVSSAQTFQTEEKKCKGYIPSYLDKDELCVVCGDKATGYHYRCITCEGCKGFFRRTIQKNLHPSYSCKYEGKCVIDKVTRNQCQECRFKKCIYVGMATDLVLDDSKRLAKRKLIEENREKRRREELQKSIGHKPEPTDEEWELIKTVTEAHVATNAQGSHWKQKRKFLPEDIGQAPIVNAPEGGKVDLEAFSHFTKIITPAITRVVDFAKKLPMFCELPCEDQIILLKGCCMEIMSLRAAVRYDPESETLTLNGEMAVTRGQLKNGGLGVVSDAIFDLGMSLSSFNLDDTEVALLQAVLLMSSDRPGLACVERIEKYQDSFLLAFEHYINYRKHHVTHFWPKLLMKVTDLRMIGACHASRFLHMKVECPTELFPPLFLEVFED
Bile acid receptor (Homo sapiens), sequence (Q96RI1 whole entry, looked up): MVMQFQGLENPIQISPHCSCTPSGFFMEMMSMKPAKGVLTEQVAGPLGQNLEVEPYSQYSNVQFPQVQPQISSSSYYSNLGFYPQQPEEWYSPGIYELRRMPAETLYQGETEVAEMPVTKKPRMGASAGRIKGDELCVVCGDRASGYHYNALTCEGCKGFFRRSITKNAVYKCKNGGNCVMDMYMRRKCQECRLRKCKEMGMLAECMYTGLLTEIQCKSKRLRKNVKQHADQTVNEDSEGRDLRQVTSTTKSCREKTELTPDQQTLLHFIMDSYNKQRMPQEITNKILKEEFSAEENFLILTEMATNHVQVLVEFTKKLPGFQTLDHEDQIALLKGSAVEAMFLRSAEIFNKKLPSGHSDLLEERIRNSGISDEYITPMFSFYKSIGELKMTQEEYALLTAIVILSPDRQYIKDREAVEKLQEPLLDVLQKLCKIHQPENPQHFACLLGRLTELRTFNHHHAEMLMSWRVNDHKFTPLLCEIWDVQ

Turning to `C=C1CC[C@H](O)C/C1=C\C=C1/CCC[C@]2(C)[C@@H]([C@H](C)CC[C@H](C)C(C)C)CC[C@@H]12`, in [1], the Potency entry is “inactive”.

`O=C(/C=C/c1ccc(O)c(O)c1)O[C@H]1[C@H](O)C[C@](O)(C(=O)O)C[C@H]1OC(=O)/C=C/c1ccc(O)c(O)c1`: in assay [1], the Potency result is “inactive”. The same measure, in the same setting: with `O=c1cc(-c2ccc(O)cc2)oc2cc(O[C@@H]3O[C@H](CO)[C@@H](O)[C@H](O)[C@H]3O[C@@H]3OC[C@](O)(CO)[C@H]3O)cc(O)c12` the entry was “inactive”; with `CC[C@H](CC[C@@H](C)[C@H]1CCC2C3CCC4C[C@@H](O)CC[C@]4(C)C3CC[C@@]21C)C(C)C` (stereo partly specified), “inactive”; with `COc1ccc2ccc(=O)oc2c1`, “inactive”. As to `C=C1C[C@@]23CC[C@H]4[C@@](C)(CCC[C@@]4(C)C(=O)O[C@@H]4O[C@H](CO)[C@@H](O)[C@H](O)[C@H]4O)[C@@H]2CC[C@]1(O[C@@H]1O[C@H](CO)[C@@H](O)[C@H](O[C@@H]2O[C@H](CO)[C@@H](O)[C@H](O)[C@H]2O)[C@H]1O[C@@H]1O[C@@H](C)[C@H](O)[C@@H](O)[C@H]1O)C3`, the Potency entry in assay [1] is “inactive”. Regarding `Cc1c(C)c2c(c(C)c1O)CC[C@@](C)(CCC[C@H](C)CCC[C@H](C)CCCC(C)C)O2`, the Potency entry in assay [1] is “inactive”. As for `CN(CC(=O)O)C(=N)N`, the Potency result in assay [1] is “inactive”. Consider `C=C1CC[C@H]2C[C@@H]1C2(C)C`, for which the Potency result in [1] was “inactive”. `CC1=C2[C@H](/C=C(\C)C(=O)O)CC[C@@H](C)[C@H]2CC1`: the activation in assay [2] is -3.32% (inactive). In addition, in [1], the Potency result is “inactive”. For the compound `C[S+](CC[C@H](N)C(=O)O)C[C@H]1O[C@@H](n2cnc3c(N)ncnc32)[C@H](O)[C@@H]1O` (stereo partly specified), in [1], the Potency entry is “inactive”. For `O[C@@H]1[C@@H](O)[C@H](OC/C=C/c2ccccc2)O[C@H](CO[C@@H]2OC[C@H](O)[C@H](O)[C@H]2O)[C@H]1O`, the Potency result in assay [1] was “inactive”. With `NC(Cc1c[nH]c2ccccc12)C(=O)O` (stereo unspecified), in assay [1], the Potency entry is “inactive”. As to `COc1ccc(/C=C/c2cc(OC)cc(=O)o2)cc1`, in assay [1], the Potency result is “inactive”. Take `CC1=CC[C@H](C(C)C)C=C1`: the Potency entry in [1] was “inactive”. Still for that read-out and setting: in the case of `O=C(O[C@@H]1Cc2c(O)cc(O)cc2O[C@@H]1c1ccc(O)c(O)c1)c1cc(O)c(O)c(O)c1` it was “inactive”; in that of `Oc1cccc(O)c1O`, “inactive”; in that of `CCCCC/C=C/C(=O)CCc1ccc(O)c(OC)c1`, “inactive”.

Turning to `CC(C)=CCC[C@](C)(O[C@@H]1O[C@H](CO)[C@@H](O)[C@H](O)[C@H]1O)[C@H]1CC[C@]2(C)[C@@H]1[C@H](O)C[C@@H]1[C@@]3(C)CC[C@H](O)C(C)(C)[C@@H]3[C@@H](O[C@@H]3O[C@H](CO)[C@@H](O)[C@H](O)[C@H]3O)C[C@]12C`, the Potency result in [1] was “inactive”.

Regarding `C[C@@]12CC[C@@H]3[C@@](CC[C@H]4[C@@]3(C)CCC[C@@]4(C)C(=O)O)(CC1=O)C2`, in [1], the Potency entry is “inactive”. The same measure, in the same setting: with `O=c1c(O[C@@H]2O[C@H](CO)[C@H](O)[C@H](O)[C@H]2O)c(-c2ccc(O)c(O)c2)oc2cc(O)cc(O)c12` the entry was “inactive”. Turning to `C=C(C)[C@H]1CC=C(C)CC1`, the Potency result in [1] was “inactive”. Consider `O=S(=O)(O)O`, for which the Potency result in assay [1] was “inactive”. For the compound `COC1=CC(=O)O[C@@H](/C=C/c2ccc3c(c2)OCO3)C1`, the results for the Potency in [3] and in assay [13] were > 92 µM (inactive) and 6.68 µM (active), respectively. The Potency result in assay [4], in assay [5] and in [6] was “inactive” each time. For the same compound, the compound was classed as inactive in assay [7], in assay [9], in [10] and in assay [11]. In addition, the max response in assay [8] is 27.2%; in [12] it was -29.4% (inactive); in assay [14], -10.1% (inactive).
